Several values for one entry are separate records, joined by “and”; a condition that tells them apart may be missing. Equal entries are not always repeated. In all, about 290,000 compounds went through this assay and about 3,000 (1%) were called active. No stated cut-off is given here; in the data, active means inhibition mostly above about 36% (no sharp cut-off); inactive means mostly below about 34%. Many of the other results were omitted from the sample, so actives are more common in it than they were.
assay: inhibition of NOD1-driven NF-kB reporter – cell-based, luminescence, uHTS, primary screen (AID 1578); conditions: NOD1-driven NF-kB luciferase reporter cells, at 4 µM, stronger effect = higher value;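 further: HEK-293T reporter cells stimulated with the NOD1 agonist gamma-tri-DAP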

Row | Compound | inhibition
1 | CCOC(=O)CNC(=O)CSc1nnc(NC(=O)c2ccccc2Cl)s1 | -7.6% (inactive)
2 | O=C1Nc2cccnc2N(C(=O)CCl)c2ccccc21 | 50.5% (active)
3 | O=S(=O)(NCC1CCCO1)c1ccc(-c2ccc(Cl)cc2)cc1 (stereo not given) | 9.5% (inactive)
4 | C=CCn1c(=O)c2ccc(C(=O)NCc3ccccc3)cc2n(Cc2cccc(Cl)c2)c1=O | 61.7% (inactive)
5 | COc1ccc(Cc2nnc(NC(=O)C(C)(C)C)s2)cc1 | -7.8% (inactive)
6 | CCOc1ccc(CN(C)C(=O)CCl)cc1 | 10.8% (inactive)
7 | COCCNC(=O)Cn1c(=O)n(C)c2ccccc21 | -14% (inactive)
8 | Nc1nonc1-n1nnc(C(=O)N/N=C/c2ccccn2)c1CNc1ccccc1 | -11.6% (inactive)
9 | COC(=O)Cc1[nH]n(-c2nc3ccccc3s2)c(=O)c1C(C)=Nc1ccc(Cl)cc1 | 1% (inactive)
10 | O=C(O)c1cccc(Nc2ccc([N+](=O)[O-])cn2)c1 | -19.2% (inactive)
11 | O=C1CC(c2ccccc2F)c2cc3c(cc2N1)CCC3 (stereo not given) | 8.6% (inactive)
12 | CCN(CC)CC(=O)c1c[nH]c2ccc(C)cc12 | -11.4% (inactive)
13 | Cc1cc(C(=O)NC2CC(C)(C)Cc3c2cnn3-c2ccccc2C)c(C)o1 (stereo not given) | -10.6% (inactive)
14 | Cn1c(N)c(C(=O)Nc2c(Cl)cccc2Cl)sc1=S | -11.3% (inactive)
15 | Cc1ccc(O)c(C(=O)c2cc(C#N)c(=O)n(Cc3ccccc3)c2)c1 | -10.3% (inactive)
16 | Cc1ccc(-c2nnn(Cc3nc(N)nc(N4CCOCC4)n3)n2)cc1 | 5.1% (inactive)
17 | CCOC(=O)c1c(C)[nH]c(C(=O)COC(=O)c2ccccn2)c1C | 1% (inactive)
18 | CCNC(=S)N/N=C1\C(=O)c2cccc3cccc1c23 | 47.8% (inactive)
19 | O=C1OCCN1c1c(-c2ccccc2)c(-c2cccs2)nc2c(-c3ccccc3)cccc12 | 66% (active)
20 | CCN1C(=O)/C(=C/N(C(C)=O)c2ccccc2)N(c2ccccc2)C1=S | 11.4% (inactive)
21 | CC1CCc2c(sc(NC(=O)c3ccco3)c2C(=O)O)C1 (stereo not given) | 14.4% (inactive)
22 | N#Cc1c(NC(=O)CSc2nnc(-c3ccccc3O)n2-c2ccccc2)sc2c1CCCC2 | -23.8% (inactive)
23 | Oc1ccc(Br)cc1C=Nc1ccc2c3c(cccc13)CC2 | 101% (active)
24 | CS(=O)(=O)c1nc(-c2ccccc2)cc(C(F)(F)F)n1 | -5.3% (inactive)
25 | CN(Cc1ccccc1)c1ncnc(N)c1[N+](=O)[O-] | 46% (inactive)

Row | Compound | inhibition
26 | CC(=O)Nc1ccc(C(=O)OCC(=O)Nc2c(F)cccc2F)cc1 | -4.7% (inactive)
27 | Cc1ccc(C(C)C)c(OCCNC(=O)c2cncc(Br)c2)c1 | 16.6% (inactive)
28 | O=[N+]([O-])c1cccc(-c2nc(-c3cccs3)c(-c3cccs3)[nH]2)c1 | 26.4% (inactive)
29 | Cc1ccc2cc(C#N)c(NCCNC(=S)NCCCN(C)C)nc2c1C | -23.4% (inactive)
30 | COc1ccc(CNC(=O)CN2CCN(c3cccc(C)c3C)CC2)cc1 | -3.6% (inactive)
31 | N#C/C(=C(/O)c1ccco1)c1nc2ccccc2s1 | -3.1% (inactive) and -9.8% (inactive)
32 | O=C(c1n[nH]c(=O)c2ccccc12)N1CCN(Cc2ccc3c(c2)OCO3)CC1 | 3.4% (inactive)
33 | Clc1ccccc1OCc1nn2c(-c3ccncc3)nnc2s1 | -2.2% (inactive)
34 | O=C(Oc1ccc(Br)cc1C(=S)N1CCOCC1)c1ccc(F)cc1 | -9.9% (inactive)
35 | O=C1N/C(=N/c2ccccn2)SC1Cc1ccccc1 (stereo not given) | -21% (inactive)
36 | O=C(O)c1ccc(-c2cccc([N+](=O)[O-])c2)o1 | 9.4% (inactive)
37 | CN(C)/C(=N\S(=O)(=O)c1ccccc1)c1ccccc1 | -32.6% (inactive)
38 | O=C(O)CC1(CC(=O)N2CCN(CCO)CC2)CCCC1 | -19.8% (inactive)
39 | Cc1ccc(/C=N/N2CCN(C3c4ccccc4-c4ccccc43)CC2)s1 | 0.2% (inactive)
40 | Cc1ccc(Oc2ccc(C(=O)NCc3ccncc3)cc2)cc1 | 38.4% (active)
41 | O=C1CCCCC1Sc1nnc(-c2ccc3c(c2)OCO3)o1 (stereo not given) | 87.4% (active)
42 | CCN(CC(=O)NCc1ccc(Cl)cc1)C(=O)/C=C/c1cccs1 | -23.9% (inactive)
43 | Cc1ccc(CN2CCN(CCCn3cccn3)CC2CCO)cc1 (stereo not given) | -31% (inactive)
44 | Cc1cccc(NCc2ccc(O)c3ncccc23)c1 | -29% (inactive)
45 | CN(CC(=O)Nc1ccccc1Cl)C(=O)c1cc(=O)[nH]c2ccccc12 | -12.4% (inactive)
46 | CC1=CC(=O)C(C(C)C)=C/C1=N/OS(=O)(=O)c1ccccc1 | -5.3% (inactive)
47 | COC(=O)c1sc(SC)c(S(=O)(=O)C(C)C)c1N/N=C(\C#N)C(=O)c1ccccc1 | -8.9% (inactive)
48 | COC(=O)c1nn(-c2ccc3c(c2)OCO3)cc1O | -11.8% (inactive)
49 | Cc1ccc2nc(-c3ccc(O)c(O)c3)cn2c1 | -18.6% (inactive)
50 | Cc1nc(N)ncc1-c1ccc2c(c1)OCO2 | 2.9% (inactive)

Row | Compound | inhibition
51 | c1ccc(COn2nnc3ccccc32)c(COn2nnc3ccccc32)c1 | -7.5% (inactive)
52 | Cc1cc(/C=C2\Cc3ccccc3C2=O)c(C)n1-c1ccccc1 | 63.8% (active)
53 | CCn1c(C)cc(/C=C2\NC(=O)N(CC(=O)Nc3cccc(C)c3)C2=O)c1C | 9.5% (inactive)
54 | Cc1ccc(-c2nc3[nH]c(=O)cc(NC(=O)c4cccs4)n3n2)cc1 | -1.6% (inactive)
55 | C[n+]1ccccc1/C=C1\Sc2ccccc2N1CCO | -20.4% (inactive)
56 | CCNC(=S)N(CCc1c(C)[nH]c2ccc(Cl)cc12)Cc1cccnc1 | 11.3% (inactive)
57 | CC1=CC(C)(C)N(C(=O)CN2C(=O)CCC2=O)c2ccc(C)cc21 | -11.3% (inactive)
58 | COc1cc(OC)cc(C(=O)NC2CC(C)(C)NC(C)(C)C2)c1 | 83% (active)
59 | O=C(C/C=N\OCc1ccc(Cl)cc1Cl)Nc1ccccc1 | -17% (inactive)
60 | Cn1c(N)c(C(=O)COC(=O)c2ccc(Cl)c(S(=O)(=O)N3CCCCC3)c2)c(=O)n(C)c1=O | 64.3% (active)
61 | CCOC(=O)c1cnc2ccc(C)cc2c1Nc1ccc(N2CCOCC2)cc1 | -17.2% (inactive)
62 | COc1ccc(Oc2cnc3ccccc3n2)cc1 | 60.3% (active)
63 | COc1cc(C(=O)NC2CC(C)(C)NC(C)(C)C2)cc(OC)c1OC | -31.3% (inactive)
64 | Cc1ccc(OCCCCNC2CCCCC2)c(C)c1 | 30.3% (active)
65 | Cc1ccc(-n2[nH]c(C)c(C=NC34CN5CN(CN(C5)C3)C4)c2=O)cc1C | 9.5% (inactive)
66 | O=[N+]([O-])c1cc(CN2CCCC2)c2cccnc2c1O | 2.2% (inactive)
67 | C/C(=N/NC(=O)c1nnn(-c2nonc2N)c1-c1ccccc1)c1ccncc1 | -26.6% (inactive)
68 | c1ccc(CCn2cnc3ccccc32)cc1 | -43.2% (inactive)
69 | Nc1ccc(S(=O)(=O)Nc2nccc(/C=C/c3ccc(Cl)cc3)n2)cc1 | 22.2% (inactive)
70 | CCOc1ccc(-c2ccc(SC)nn2)cc1 | 57.2% (active)
71 | CCOC(=O)Cc1csc(NC(=O)c2sc3nc4cc(C)ccc4cc3c2N)n1 | -55.6% (inactive)
72 | CC(=O)c1ccccc1NC(=O)COC(=O)/C(=C/c1ccccc1)n1nnnc1C | -8% (inactive)
73 | N=C1C(c2nc3ccccc3s2)=C(O)CN1NC(=O)c1ccc([N+](=O)[O-])cc1 | 102% (active)
74 | C=CCOc1c(CNC2CCCC2)cc(Cl)cc1OC | -19.3% (inactive)
75 | CCOc1ccc(CNC(=O)CCCC(=O)n2ncc3cc(C)ccc32)cc1 | -10.4% (inactive)

Row | Compound | inhibition
76 | N#Cc1c(-c2ccccc2)nc(SCc2cccc(Cl)c2)[nH]c1=O | 18.9% (inactive)
77 | CCCCNCc1cc(Cl)c(OCCC)c(OCC)c1 | -20.5% (inactive)
78 | O=C(CS(=O)(=O)c1ccccc1)NCc1ccc(Cl)cc1 | -44.4% (inactive)
79 | Cc1ccsc1C(=O)NNC(=O)C1CCCCC1C(=O)O (stereo not given) | -15.7% (inactive)
80 | COc1cccc(CN(C)c2nc(-c3cccs3)nc3ccccc23)c1 | 7.9% (inactive)
81 | O=c1c2c([nH]c3ccccc13)C(=C1CCCC1)CC2 | 2.8% (inactive)
82 | COC(=O)c1c(-c2ccccc2)csc1N1C(=O)Nc2ccccc2N1O | 37.8% (active)
83 | COc1ccc(C(=O)Oc2cccc(Nc3ncnc4ccccc34)c2)cc1OC | 29.6% (inactive)
84 | O=C(Cc1ccccc1)c1ccc2c(c1)OCCO2 | -43.1% (inactive)
85 | Cc1c(C(=O)N2CCCC2)sc(NC(=O)c2ccccc2)c1C#N | -9.5% (inactive)
86 | O=S(=O)(Nc1nc2ccccc2nc1Nc1cccc(S(=O)(=O)N2CCCCC2)c1)c1ccccc1 | 98.4% (active)
87 | COc1ccccc1OCc1ccc(C(=O)N2CCOCC2)o1 | -11% (inactive)
88 | CC(C)(C)C(=O)NC1=NN(c2c(Cl)cc(Cl)cc2Cl)C(=O)C1 | -19.7% (inactive)
89 | O=S1(=O)CCC(S(=O)(=O)N2CCCCCC2)C1 (stereo not given) | 98.1% (active)
90 | CCCNC(=O)c1ccc(N2CCC3(CC2)CC(c2ccccc2)=NO3)c(NC(=O)c2cccc(C)c2)c1 | 43.2% (inactive)
91 | O=C(CCc1[nH]c2ccccc2c1Sc1ccccc1)NCCO | 91.3% (active)
92 | Cc1nc2cc(NS(=O)(=O)c3c(C)c(C)cc(C)c3C)ccc2s1 | 22.1% (inactive)
93 | NC(=O)CSc1nnc(CNc2cccc(Cl)c2)n1CCc1ccccc1 | -6.6% (inactive)
94 | N#Cc1ccccc1NC(=O)CSc1nnc(-c2ccncc2)o1 | 4.5% (inactive)
95 | O=C(CSc1nc2ccccc2c(=O)n1-c1ccccc1)N1CCCc2ccccc21 | -19.1% (inactive)
96 | Cn1c(=O)c2c(nc(Oc3ccccc3)n2C)n(C)c1=O | 9.4% (inactive) and -13.9% (inactive)
97 | CC1(C)CC(N2CCCCC2)=CC(=[N+]2CCCCC2)C1 | 36.9% (inactive)
98 | COC(=O)C(Cc1ccccc1)NC(=O)c1cccc(S(=O)(=O)N(C)C)c1 (stereo not given) | -41.3% (inactive)
99 | O=C(CP(=O)(c1ccccc1)c1ccccc1)Nc1cccc(CP(=O)(c2ccccc2)c2ccccc2)c1 | 7.2% (inactive)
100 | CC1CCc2nc(NC(=O)CCSc3ccccc3)sc2C1 (stereo not given) | -19.7% (inactive)

Reference: PubChem BioAssay AID1578 (Sanford-Burnham Center for Chemical Genomics, 2009)
